Experimental data: PubChem BioAssay (NCI)
Compounds without any hit were thinned out: in the full panel of roughly 83,000, 20% have a hit.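 Cell lines were cultured in 96-well plates, exposed to a single compound concentration, and assessed for percent growth 48 hours later.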 Active and inactive are the calls of the source. The calls were made as follows: active = growth percent below 10; inactive = the rest.

What was measured:
Assay in all cases: NCI-60 one-dose screen, 48 h (100 = growth as untreated, 0 = no growth, -100 = all killed)
Conditions in all cases: 10 µM unless noted
T-47D breast = system: T-47D breast
BT-549 breast = system: BT-549 breast
MDA-MB-435 melanoma = system: MDA-MB-435 melanoma
SW-620 colon = system: SW-620 colon
MCF7 breast = system: MCF7 breast
HCT-116 colon = system: HCT-116 colon
HCC-2998 colon = system: HCC-2998 colon
KM12 colon = system: KM12 colon

Measured: growth

C=C(C)[C@@H]1CC[C@]2(C(N)=O)CC[C@]3(C)[C@H](CC[C@@H]4[C@@]5(C)CC[C@H](O)C(C)(C)[C@@H]5CC[C@]43C)[C@@H]12
active: T-47D breast -24.8% [100 µM] | BT-549 breast -21.6% [100 µM] | MDA-MB-435 melanoma -4.44% [100 µM] | SW-620 colon -4.49% [100 µM] | MCF7 breast -12.5% [100 µM] | HCT-116 colon -24.8% [100 µM] | HCC-2998 colon -39% [100 µM] | KM12 colon -63.5% [100 µM]

CCCC[C@@H](C=O)NC(=O)[C@H](CC(C)C)NC(=O)[C@H](CC(C)C)NC(=O)OCc1ccccc1
active: T-47D breast -42.7% | BT-549 breast -70.3% | MDA-MB-435 melanoma -4.11% | SW-620 colon -34.6% | MCF7 breast 0.513% | HCT-116 colon -58.5% | HCC-2998 colon -74.1% | KM12 colon -51.4%

CCCCCN(CCCCC)CCCCCCCCN1CCCc2ccccc21
inactive: T-47D breast 108% | BT-549 breast 88.6% | MDA-MB-435 melanoma 87.9% | SW-620 colon 82.8% | MCF7 breast 101% | HCT-116 colon 64.8% | HCC-2998 colon 74.8% | KM12 colon 73.4%

CN(C)c1ccc(-c2ccc(-c3ccc(C(=N)N)cc3)s2)cc1
inactive: BT-549 breast 96.2%
active: T-47D breast -50.8% | MDA-MB-435 melanoma -77.6% | SW-620 colon -54.9% | MCF7 breast -55.3% | HCT-116 colon -45.3% | HCC-2998 colon -74.2% | KM12 colon -73%

FC(F)(F)c1ccc2c(c1)Sc1ccccc1N2
inactive: T-47D breast 77.7% | BT-549 breast 93.3% | MDA-MB-435 melanoma 97.1% | SW-620 colon 100% | MCF7 breast 95.4% | HCT-116 colon 100% | HCC-2998 colon 102% | KM12 colon 95%

CC(=O)Nc1ccc2nc3ccc(NC(C)=O)cc3[n+](-c3ccccc3)c2c1
inactive: T-47D breast 93.4% | BT-549 breast 101% | MDA-MB-435 melanoma 123% | SW-620 colon 116% | MCF7 breast 73.1% | HCT-116 colon 95.6% | HCC-2998 colon 108% | KM12 colon 116%

O=[N+]([O-])c1cc([N+](=O)[O-])c(NN=C(c2ccc(O)cc2)c2ccc(O)cc2)cc1Cl
active: T-47D breast -50.4% | BT-549 breast -11.6% | MDA-MB-435 melanoma -62.1% | SW-620 colon -75% | MCF7 breast -65.4% | HCT-116 colon -91.1% | HCC-2998 colon -93.5% | KM12 colon -77.7%

COc1cc(C)cc2oc3oc(=O)c(C(=O)c4cc5cc(Br)ccc5o4)cc3c(=O)c12
inactive: T-47D breast 107% | BT-549 breast 100% | MDA-MB-435 melanoma 104% | SW-620 colon 101% | MCF7 breast 101% | HCT-116 colon 99.7% | HCC-2998 colon 110% | KM12 colon 107%

Nc1ccc(Cl)c([N+](=O)[O-])c1
inactive: T-47D breast 91.9% | BT-549 breast 95.1% | MDA-MB-435 melanoma 95.1% | SW-620 colon 104% | MCF7 breast 101% | HCT-116 colon 97.7% | HCC-2998 colon 94.4% | KM12 colon 96.1%

C=C(C)[C@@H]1CC[C@]2(C)[C@H](CC=C3[C@@H]4[C@@H](C)[C@H](C)CC[C@]4(C(N)=O)CC[C@]32C)[C@@]1(C)CCC#N
active: T-47D breast 5.58% [100 µM] | BT-549 breast -25.4% [100 µM] | MDA-MB-435 melanoma 1.04% [100 µM] | SW-620 colon 7.86% [100 µM] | MCF7 breast 2.14% [100 µM] | HCT-116 colon -43.8% [100 µM] | HCC-2998 colon -22.4% [100 µM] | KM12 colon -46.4% [100 µM]

CC[C@@H]1NC(=O)[C@@H]2CCCCN2C(=O)[C@@H]2CCCN2C(=O)[C@@H](NC(=O)[C@H](Cc2cc(F)cc(F)c2)NC(=O)Nc2ccc(C3CC3)cc2F)[C@H](C)OC(=O)[C@@H]2C[C@@H](C)CN2C1=O
inactive: SW-620 colon 27% | MCF7 breast 13.4% | KM12 colon 17%
active: T-47D breast 7.13% | BT-549 breast 5.79% | MDA-MB-435 melanoma 3.08% | HCT-116 colon 4.17% | HCC-2998 colon -14.1%

O=C1NC(=O)c2cc([N+](=O)[O-])cc3cccc1c23
inactive: T-47D breast 96.1% | BT-549 breast 96% | MDA-MB-435 melanoma 100% | SW-620 colon 98.2% | MCF7 breast 90% | HCT-116 colon 107% | HCC-2998 colon 107% | KM12 colon 105%

O=c1[nH]c2cc(Cl)c(Cl)cc2n2cc3ncccc3c12
inactive: T-47D breast 49% | BT-549 breast 109% | MDA-MB-435 melanoma 87% | SW-620 colon 53.4% | MCF7 breast 30.4% | HCT-116 colon 71.1% | HCC-2998 colon 88% | KM12 colon 78.4%

COc1ccccc1S(=O)Nc1ccccc1 (configuration not stated)
inactive: T-47D breast 107% | BT-549 breast 108% | MDA-MB-435 melanoma 97.6% | SW-620 colon 72% | MCF7 breast 95.1% | HCT-116 colon 115% | HCC-2998 colon 107% | KM12 colon 106%

CCOc1ccccc1/C=N\Nc1ccc(S(=O)(=O)c2ccc(N/N=C/c3ccccc3OCC)cc2)cc1
inactive: T-47D breast 75.6% | BT-549 breast 83.4% | MDA-MB-435 melanoma 99.3% | SW-620 colon 97.9% | MCF7 breast 79.1% | HCT-116 colon 87.5% | HCC-2998 colon 107% | KM12 colon 91.5%

CCOC(=O)c1nn(C2CCCCO2)c2ccc(NC(=O)CSc3nc4ccccc4c(=O)[nH]3)cc12 (configuration not stated)
inactive: T-47D breast 99.1% | BT-549 breast 89.6% | MDA-MB-435 melanoma 107% | SW-620 colon 105% | MCF7 breast 92.1% | HCT-116 colon 101% | HCC-2998 colon 115% | KM12 colon 102%

O=C(O)CSCc1nnc2n(Cc3ccccc3)c(=O)c3c4c(sc3n12)CCCC4
inactive: T-47D breast 85% | BT-549 breast 101% | MDA-MB-435 melanoma 112% | SW-620 colon 107% | MCF7 breast 110% | HCT-116 colon 144% | HCC-2998 colon 98.1% | KM12 colon 109%

CCOC(=O)c1sc2nc(-c3cc(OC)c(OC)c(OC)c3)nc(N3CCOCC3)c2c1C
active: T-47D breast -6.97%
inactive: BT-549 breast 41.2% | MDA-MB-435 melanoma 35.7% | SW-620 colon 36.4% | MCF7 breast 27.1% | HCT-116 colon 25.6% | HCC-2998 colon 51.5% | KM12 colon 31.4%

Cc1ccc(Cn2c(O)c(N=NC(=O)c3ccc(S(N)(=O)=O)cc3)c3ccccc32)cc1
inactive: T-47D breast 83.7% | BT-549 breast 102% | MDA-MB-435 melanoma 102% | SW-620 colon 100% | MCF7 breast 95% | HCT-116 colon 102% | HCC-2998 colon 114% | KM12 colon 106%

CCCCCCCCCCCCCCCCCCNC(=S)N/N=C/c1ccc(OC)c(OC)c1
inactive: T-47D breast 95.8% | BT-549 breast 79.9% | MDA-MB-435 melanoma 97.4% | SW-620 colon 99.2% | MCF7 breast 96.8% | HCT-116 colon 96.9% | HCC-2998 colon 101% | KM12 colon 97.1%

Cc1ccc(NC(=O)N[C@@H](Cc2cc(F)cc(F)c2)C(=O)N[C@@H]2C(=O)N3CCC[C@H]3C(=O)N3CCCC[C@H]3C(=O)N[C@@H](C)C(=O)N3C[C@H](C)C[C@H]3C(=O)O[C@H]2C)cc1
inactive: T-47D breast 19.7% | BT-549 breast 19.6% | MDA-MB-435 melanoma 18.5% | SW-620 colon 35.6% | MCF7 breast 23.1% | HCT-116 colon 11.2% | HCC-2998 colon 24.6% | KM12 colon 37.8%

c1ccc2c(c1)CN(CCCN1CCOCC1)C2
inactive: T-47D breast 101% | BT-549 breast 121% | MDA-MB-435 melanoma 98.2% | SW-620 colon 107% | MCF7 breast 94.6% | HCT-116 colon 97.9% | HCC-2998 colon 98.6% | KM12 colon 102%

COc1cc2c(c(OC)c1OC)-c1ccc(NNC(N)=S)c(=O)cc1[C@@H](NC(C)=O)CC2
active: BT-549 breast -5.6% | MDA-MB-435 melanoma -12.2% | HCT-116 colon 2.28% | KM12 colon -35.6%
inactive: T-47D breast 70.7% | SW-620 colon 24.9% | MCF7 breast 10.1% | HCC-2998 colon 11.4%

Cn1cc(-c2nnc(-c3ccccc3)s2)c2cc(Br)cnc21
inactive: T-47D breast 44% | BT-549 breast 104% | MDA-MB-435 melanoma 92.6% | SW-620 colon 82.5% | MCF7 breast 40.5% | HCT-116 colon 108% | HCC-2998 colon 101% | KM12 colon 87.6%

C#CCNC(=O)CC[C@]1(C)[C@H]2CC[C@@H]3[C@@H]([C@@](C)(O)CCC=C(C)C)CC[C@@]3(C)[C@]2(C)CC[C@H]1C(=C)C
active: SW-620 colon -14.1% [100 µM]
inactive: T-47D breast 37.3% [100 µM] | BT-549 breast 41.8% [100 µM] | MDA-MB-435 melanoma 43.2% [100 µM] | MCF7 breast 30.5% [100 µM] | HCT-116 colon 16.6% [100 µM] | HCC-2998 colon 87.2% [100 µM] | KM12 colon 36% [100 µM]

C[n+]1cccc(NC(=O)c2ccc3ccc4ccc(C(=O)Nc5ccc[n+](C)c5)nc4c3n2)c1
inactive: T-47D breast 12% | BT-549 breast 90.4% | MDA-MB-435 melanoma 67.8% | SW-620 colon 56% | MCF7 breast 54% | HCT-116 colon 43.1% | HCC-2998 colon 42% | KM12 colon 42.2%

C#CCNC(=O)CC[C@@H](C)[C@H]1CC[C@H]2[C@@H]3CC[C@@H]4CC(=O)CC[C@]4(C)[C@H]3CC[C@]12C
active: T-47D breast 4.15% [100 µM] | BT-549 breast -60% [100 µM] | MDA-MB-435 melanoma -39.7% [100 µM] | SW-620 colon -58.2% [100 µM] | MCF7 breast -6.31% [100 µM] | HCT-116 colon -1.19% [100 µM] | HCC-2998 colon 0.203% [100 µM] | KM12 colon -26.6% [100 µM]

O=C(NNc1ccc(-c2ccccc2)nn1)c1ccc(F)cc1
inactive: T-47D breast 88.7% | BT-549 breast 95.1% | MDA-MB-435 melanoma 100% | SW-620 colon 100% | MCF7 breast 91% | HCT-116 colon 103% | HCC-2998 colon 102% | KM12 colon 102%

CCN(CC)CCCCCCNc1cccc2cc(Br)cnc12
inactive: T-47D breast 112% | BT-549 breast 80.8% | MDA-MB-435 melanoma 31.5% | SW-620 colon 56.5% | MCF7 breast 109% | HCT-116 colon 72.2% | HCC-2998 colon 88.3% | KM12 colon 65.7%
